Measured values reported in PubChem BioAssay (NCATS).
Results filed as inconclusive are left out. Entries that show only a call come without a potency. Active and inactive are the calls of the source. Calls follow the shape of the dose curve; as a rule, active = well fitted cell-killing curve with a large enough effect; inconclusive = small, poorly fitted or top-dose-only effect, or effect the other way; inactive = no such curve, though single readings can be large or run the other way.

Assay: qHTS of pediatric cancer cell lines to identify multiple opportunities for drug repurposing: Confirmatory screen for NB-EBc1 cells (AID 1347115);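 also: cells exposed to compound for 48 h before the viability read; nearly all actives have a fitted effect of over 45% in size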
Details: NB-EBc1 neuroblastoma cells, viability (cytotoxicity); series mostly up to 45.9 µM
In short: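 Cells (500-1,000/well) rested 5 h, then received compounds for 48 h; metabolically active cells were measured by CellTiter-Glo luminescence. Final concentrations spanned up to 46 µM (MIPE, 11-point) or 0.59 nM-46 µM (NPC, 8-point) in primary screens, 11-point in follow-ups.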
Potency is read from the fitted curve at half-maximal effect.

Row | Compound | Potency
1 | OC[C@H]1O[C@@H](n2cnc3c2NC=NC[C@@H]3O)C[C@H]1O | inactive
2 | COc1cc(N2CCC(N3CCN(C)CC3)CC2)ccc1Nc1ncc(Cl)c(Nc2ccccc2S(=O)(=O)C(C)C)n1 | 14.7 µM (active)
3 | Nc1ncnc2c1ncn2[C@@H]1O[C@@H](CO)[C@H](O)[C@H]1O | inactive
4 | O=C(O)c1ccc(-c2c[nH]c3ncc(-c4ccccc4)cc23)cc1C1CCCC1 | inactive
5 | CC1(C)S[C@H]2[C@H](NC(=O)[C@@H](N)c3ccc(O)cc3)C(=O)N2[C@@H]1C(=O)O | inactive
6 | CCc1ccc(OCc2ccccc2C(=O)Nc2ccc3nc(C)cc(N)c3c2)cc1 | 8.27 µM (active)
7 | CN(C)C1CCN(C(=O)c2ccc(NC(=O)Nc3nc(N4CCOCC4)nc(N4CCOCC4)n3)cc2)CC1 | 16.5 µM (active)
8 | CO[C@H]1C(=O)[C@]2(C)[C@@H](OC)C[C@H]3OC[C@@]3(OC(C)=O)[C@H]2[C@H](OC(=O)c2ccccc2)[C@]2(O)C[C@H](OC(=O)[C@H](O)[C@@H](NC(=O)OC(C)(C)C)c3ccccc3)C(C)=C1C2(C)C | inactive
9 | NC1=N[C@@]2(c3cc(NC(=O)c4ccc(F)cn4)ccc3F)COC[C@@H]2CS1 | inactive
10 | CC1(C)CCC[C@@]2(C)[C@@H]1CC[C@@]1(C)OC(=O)C[C@H]21 | inactive
11 | NS(=O)(=O)c1cccc2c1C(=O)c1cccc(O)c1C2=O | inactive
12 | O=C1c2ccccc2-[n+]2ccc3c([nH]c4ccccc43)c21 | 2.61 µM (active)
13 | C=C1C(=O)[C@@]23C(CC[C@@H]1[C@H]2O)[C@@]12CO[C@]3(O)[C@@H](O)[C@@H]1C(C)(C)CC[C@@H]2O (stereo partly drawn) | 8.27 µM (active)
14 | O=C1NC(=O)C(=Cc2ccc3c(c2)OC(F)(F)O3)S1 | inactive
15 | CC(=O)Nc1ccc([C@H](C)C(=O)Nc2ncc(C(C)C)s2)cc1 | inactive
16 | O=C1C(Cl)=C(NCCN2CCOCC2)C(=O)c2ncccc21 | 5.85 µM (active)
17 | CC(C)(C(=O)NCC(F)(F)C(F)(F)F)C(=O)N[C@@H]1C(=O)Nc2ccccc2-c2ccccc21 | inactive
18 | CC(=O)O[C@]1(C(C)=O)CC[C@@H]2[C@@H]3C[C@H](C)C4=CC(=O)CC[C@]4(C)[C@H]3CC[C@@]21C | inactive
